JMJD2A Tudor inh – inhibitors of human JMJD2A Tudor domain; O75164; AlphaScreen JMJD2A-Tudor / H3K4me3 peptide binding; Potency, µM (titrated, usually from 114 µM), hits mostly inhibitors; actives 4.4% (n = 390,000); note: nearly all actives have a fitted effect of over 50% in size
G9a inh – inhibitors of human histone lysine methyltransferase G9a. actives 8.8% (n = 350,000). Q96KQ7. G9a H3K9 monomethylation, AlphaScreen, 2 h. AID 504332. Potency, µM (titrated, usually from 102 µM), usual class: inhibitors; note: nearly all actives have a fitted effect of over 75% in size
Target sequence (Q96KQ7 913-1193 limits assumed): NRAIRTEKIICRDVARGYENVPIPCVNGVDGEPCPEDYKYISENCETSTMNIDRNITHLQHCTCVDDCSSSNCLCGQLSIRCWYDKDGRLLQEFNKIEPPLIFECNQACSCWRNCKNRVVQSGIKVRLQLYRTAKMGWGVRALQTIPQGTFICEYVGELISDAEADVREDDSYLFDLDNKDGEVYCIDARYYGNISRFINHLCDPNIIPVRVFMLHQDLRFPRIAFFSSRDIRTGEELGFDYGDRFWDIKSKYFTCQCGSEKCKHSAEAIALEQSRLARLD
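AlphaScreen read-out: biotin-H3K9 peptide (500 nM) methylation by 20 nM enzyme with 20 uM SAM, 2 h at room temperature after 15 min compound preincubation; anti-monomethyl H3K9 antibody plus donor/acceptor beads, 10 min dark.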
HP1b binding inh – blocks HP1-beta chromodomain binding to methylated histone tails | actives 0.56% (n = 390,000) | Potency, µM (top dose mostly 114 µM), hits mostly inhibitors | P83916 | AlphaScreen HP1-beta / biotin-H3K9me3 peptide binding; note: nearly all actives have a fitted effect of over 70% in size
Target sequence (P83916 whole entry, looked up): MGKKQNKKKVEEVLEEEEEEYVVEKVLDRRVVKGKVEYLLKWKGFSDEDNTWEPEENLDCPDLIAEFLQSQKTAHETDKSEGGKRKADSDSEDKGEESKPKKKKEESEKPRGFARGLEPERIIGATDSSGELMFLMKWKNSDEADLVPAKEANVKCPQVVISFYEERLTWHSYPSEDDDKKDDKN
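AlphaScreen: HP1-beta (50 nM) preformed 30 min with biotin-H3(1-18)K9me3 peptide (50 nM) in PBS pH 7.4, 0.01% Tween-20. Compound added for 30 min at RT, then streptavidin donor/nickel chelate acceptor beads (10 ug/mL) for 30 min.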
Sfp PPTase inh – inhibitors of Bacillus subtilis Sfp phosphopantetheinyl transferase. actives 3.5% (n = 310,000). AID 1490. Potency, µM, actives largely listed as inhibitors. Biochemical Sfp PPTase activity, qHTS. Q9F4F7;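 note: the enzyme is Sfp with the accession as filed and its product quenches rhodamine fluorescence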
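Sfp 15 nM + cpd, 15 min RT; start w/ rhodamine-CoA 5 uM, BHQ-2-YbbR 12.5 uM (final); 50 mM Hepes pH 7.6, 10 mM MgCl2, 0.01% NP-40, 0.01% BSA; read 525/598 nm at 0 and 30 min.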
BAZ2B block – inhibitors of human BAZ2B bromodomain; AlphaScreen BAZ2B-H3K14Ac peptide displacement; Potency, µM (titrated, usually from 114 µM), hits mostly inhibitors; actives 4.4% (n = 360,000); AID 504333; note: nearly all actives have a fitted effect of over 60% in size
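Multi-concentration screen (max 110 uM) measuring displacement of acetylated histone H3 peptide from BAZ2B by AlphaScreen, using 50 nM protein, 50 nM peptide and 10 ug/mL streptavidin donor plus Ni-chelate acceptor beads.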
L3MBTL1 block – inhibitors of human L3MBTL1; Q9Y468; AlphaScreen L3MBTL1–H3K9me1 peptide binding; Potency, µM (titrated, usually from 57.1 µM), actives largely listed as inhibitors; actives 0.66% (n = 230,000); AID 485360; note: nearly all actives have a fitted effect of over 60% in size
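AlphaScreen assay: L3MBTL1 (50 nM final) was preincubated 30 min at room temperature with biotinylated H3(1-15)K9me1 peptide (75 nM final), then 30 min with library compounds; streptavidin donor and nickel chelate acceptor beads (10 ug/mL final) added, 30 min dark.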
Numbers stand for hits; i = inactive; ? = inconclusive; nt = no result given; [ ] = remark or other dose. Most compounds without a hit are left out; they make up all but 12% or so of the library. Calls come from the whole dose curve; as a rule, active = well fitted curve in the direction sought with a large enough effect; inconclusive = small, poorly fitted or top-dose-only effect, or another doubt; inactive = no such curve, though single readings can be large; an effect the other way counts as inactive or inconclusive.

SMILES | JMJD2A Tudor inh | G9a inh | HP1b binding inh | Sfp PPTase inh | BAZ2B block | L3MBTL1 block
CN(CCc1cn[nH]c1)C(=O)CC1C(=O)NCCN1Cc1ccccc1C(F)(F)F (stereo not given) | i | 44.7µM | i | i | i | i
COc1cccc(CNc2nc(Cl)nc3nc[nH]c23)c1 | i | nt | i | nt | nt | nt
O=C1CC(/C=C/c2ccco2)=Nc2ccccc2N1 | i | 45µM | i | i | i | nt
CCOC(=O)C1C(=O)NC(C(=O)OCC)(C(=O)OCC)C1CC (stereo not given) | i | nt | i | nt | nt | nt
COCCn1c(=S)[nH]c2cc(C(=O)N3CCN(Cc4ccccc4)CC3)ccc2c1=O | i | nt | i | nt | nt | nt
CCN1C(=O)/C(=C2\SC(=S)N(NC(=O)c3ccccc3O)C2=O)c2ccccc21 | 1.8µM | 16µM | 22µM | i | 25µM | ?
COc1c(N2CCN(C(=S)NCc3ccccc3)C(C)C2)c(F)cc2c(=O)c(C(=O)O)cn(C3CC3)c12 (stereo not given) | 56µM | i | i | i | 79µM | i
COc1cc(NC(=O)COC(=O)CNC(=O)C2CCCCC2)cc(OC)c1 | i | i[12.7 µM] | i | nt | i | i
O=C(c1ccccc1)N1CCc2ccccc21 | i | i[12.7 µM] | i | i | i | nt
COc1cccc(-n2c(SCC(=O)Nc3cc(C)on3)nc3c([nH]c4ccccc43)c2=O)c1 | i | 40µM | i | 25µM | i | i
CC(OC(=O)C1CCN(S(=O)(=O)c2ccc(C(C)(C)C)cc2)CC1)C(=O)N1CCOCC1 (stereo not given) | i | 18µM | i | nt | i | i
CCOc1ccc(CC(=O)Nc2cccc(-c3nc4cccnc4s3)c2C)cc1 | i | i | i | nt | i | nt
Cc1[nH][nH]c(=O)c1C(c1ccc(N(C)C)c(Br)c1)c1c(C)[nH][nH]c1=O | ? | nt | i | i | i | i
Cc1sc2ncn(CC(=O)NCc3ccco3)c(=O)c2c1-c1ccc(F)cc1 | i | ? | i | 17.8µM | ? | i
CC(=O)Nc1ccc(S(=O)(=O)NCc2nc(-c3ccccc3C)no2)cc1 | i | i | i | i | i | nt
CC1CC(C)CN(C(=O)c2cccc(S(=O)(=O)Nc3cc(C(F)(F)F)ccc3Cl)c2)C1 (stereo not given) | i | ? | i | i | 79µM | i
CCOc1ccc2nc(NC(=S)NCc3ccccc3)sc2c1 | i | 7.1µM | ? | ? | i | nt
O=C(N/N=C/c1ccco1)c1cc(-c2ccc(Cl)s2)[nH]n1 | i | i | i | i | i | ?
CCOC(=O)C1CCCN(C2=NC(=O)/C(=C/c3ccc(OC)cc3)S2)C1 (stereo not given) | i | i | i | i | i | nt
CCn1c(C)c(C)c2cc(C(=O)N3CCc4ccccc4C3)ccc21 | 40µM | 45µM | ? | i | 22µM | nt
COc1ccc(S(=O)(=O)n2nc(-c3ccco3)nc2NCc2ccc(N(C)C)cc2)cc1 | 13µM | 11µM | i | nt | 25µM | nt
CCC1=[N+](CC(=O)c2ccc(Br)cc2)CCn2c(C)ccc21 | ? | 32µM | i | i | i | i
C=CCSc1nc2c(sc3nc(C)cc(C)c32)c(=O)[nH]1 | i | 45µM | i | i | i | i
COc1cc(CNCCO)ccc1OC1CCCC1 | i | i | i | i | i | nt
Fc1ccc(N2CCN(Cc3cn[nH]c3-c3ccccc3)CC2)cc1 | i | 70.8µM | i | i | i | ?
SMILES | JMJD2A Tudor inh | G9a inh | HP1b binding inh | Sfp PPTase inh | BAZ2B block | L3MBTL1 block
COC(=O)C1=C(O)/C(=C\c2ccc(CNC(=O)C(=O)Nc3ccc(C)cc3)o2)N=C1C | ? | 31.6µM | i | 12.6µM | 31.6µM | 7.94µM
Cc1nn(-c2ccccc2)c(N2CCCC2)c1/C=N/Nc1ccc(S(N)(=O)=O)cc1[N+](=O)[O-] | 7.1µM | 10µM | 40µM | i | 10µM | ?
S=C(NCCCCN(Cc1ccc(Cl)cc1)c1ccc(Br)cn1)NCCCc1cnc[nH]1 | 45µM | nt | 25µM | nt | nt | nt
O=C(NNc1ccccc1)c1ccccc1 | i | nt | i | nt | nt | nt
CCCc1ccc(OC(=O)CSc2nnc(-c3cccs3)o2)cc1 | i | ? | i | nt | i | nt
COc1ccc(C(=O)NNC(=O)CCC(=O)NNC(=O)c2ccc(OC)cc2)cc1 | i | 7.9µM | i | i | 50µM | nt
C=CCNC(=S)N1CCN(Cc2ccc3c(c2)OCO3)CC1 | 14µM | i[0.501 µM] | ? | 18µM | 50µM | i[2.29 µM]
COc1ccccc1C1CC(c2cccs2)=NN1C(=O)CCC(=O)O (stereo not given) | i | i | i | i | i | i
N#Cc1c2c(c(=S)n(-c3ccccc3)c1N)CCCC2 | i | 8.91µM | i | 31.6µM | ? | i
Oc1cc(O)c2c(c1)OC(c1cc(O)c(O)c(O)c1)C(O)C2 (stereo not given) | nt | ? | nt | i | nt | nt
N#Cc1ccsc1NC(=O)CN1CCN(c2ccc(O)cc2)CC1 | ? | 18µM | ? | i | i | i
CCOc1ccc(C2C(C(=O)c3ccc(C)o3)=C(O)C(=O)N2Cc2cccnc2)cc1 (stereo not given) | 89µM | 40µM | nt | i | i | nt
CCn1c(SCC(=O)c2ccc([N+](=O)[O-])cc2)nnc1-c1ccc(Cl)cc1 | i | ? | i | nt | i | nt
O=C(Nc1cccc(F)c1)c1oc2ccccc2c1NC(=O)C12CC3CC(CC(C3)C1)C2 | i | i | i | nt | i | nt
CCN(c1ccccc1)c1cc(NC)[n+](C)c(C)n1 | nt | nt | nt | i | nt | nt
O=S(=O)(NCCc1csc(-c2cccnc2)n1)c1ccc2c(c1)OCCO2 | i | ? | i | i | i | i
O=c1[nH]sc2ccccc12 | 32µM | 1.8µM | i | 5µM | 50µM | i
COc1ccccc1N1CCN(C(=O)c2nc(-c3ccc(C)cc3)n3c2CCCCC3)CC1 | i | ? | i | nt | i | nt
O=C(N=Nc1ccc(NOC(=O)c2ccccc2Br)cc1)c1ccccc1O | nt | 25.1µM | nt | 79.4µM | 7.94µM | i
COc1cccc(-c2nc(CS(=O)(=O)CC(=O)NCCCOC(C)C)c(C)o2)c1 | i | i[0.501 µM] | i | i | i | i
COC(=O)CCC1(C(N)=O)CCC(=O)c2ccccc21 (stereo not given) | i | nt | i | nt | nt | nt
Cc1nnc(NC(=O)CSc2ccccn2)s1 | i | i | i | i | i | i
COc1ccc(NC(=O)COC(=O)CCOc2ccccc2C)cc1Cl | i | i | i | nt | i | i
Cc1ccccc1-n1nc2c(c1NC(=O)c1cc3ccccc3o1)CS(=O)(=O)C2 | i | 44.7µM | i | nt | i | i
Cc1ccc(NS(=O)(=O)c2ccc3c(c2)C(Cl)(Cl)C(=O)N3)cc1C | i | nt | nt | nt | nt | nt
COCCn1c(SCc2ccccc2F)nc2c([nH]c3ccccc32)c1=O | i | i | i | nt | i | nt
O=C(CSc1ccccc1)NCc1ccc2c(c1)CCN2C(=O)c1ccc(F)cc1 | i | i | i | nt | i | nt
CC1=NN(c2ccccc2)C(=O)/C1=C\C=C\c1ccccc1 | 10µM | 2.2µM | 10µM | i | 4µM | i

Screening results (PubChem)
